Experimental data: PubChem BioAssay (NCATS)
Several values for one entry are separate records, joined by “and”; a condition that tells them apart may be missing. Equal entries are not always repeated. Records with an inconclusive call do not appear. Where a call stands in place of a potency, no number is given. Activity calls are given as the source filed them. Unless noted, calls follow the shape of the dose curve; as a rule, active = well fitted curve in the direction sought with a large enough effect; inconclusive = small, poorly fitted or top-dose-only effect, or another doubt; inactive = no such curve, though single readings can be large; an effect the other way counts as inactive or inconclusive.

Test system: not listed separately
Experiment: Inducers of the Endoplasmic Reticulum Stress Response (ERSR) in human glioma: Validation (AID 504836)
Conditions: human glioma cells, ER stress response reporter; series mostly up to 38.3 µM
Procedure, shortened: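 Stably transfected U87-MG human glioma cells carrying a GRP78-based luminescent sensor were seeded at 1000 cells/well, pin-dosed with compounds and incubated 16 h. Luciferase reagent was then added, and end-point luminescence was read after 10 min at room temperature.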

Row | Compound | outcome
1 | CC(=O)[C@@]1(O)CC[C@H]2[C@@H]3CCC4=CC(=O)CC[C@]4(C)[C@H]3CC[C@@]21C | inactive
2 | CCCCC1C(=O)N(c2ccccc2)N(c2ccccc2)C1=O | inactive
3 | Cn1cnc2c1c(=O)[nH]c(=O)n2C | inactive
4 | OC(CCN1CCCCC1)(c1ccccc1)C1CC2C=CC1C2 (configuration not stated) | inactive
5 | CN1C[C@H](C(=O)N[C@]2(C)O[C@@]3(O)[C@@H]4CCCN4C(=O)[C@H](Cc4ccccc4)N3C2=O)C[C@@H]2c3cccc4[nH]cc(c34)C[C@H]21 | inactive
6 | Clc1ccccc1C(c1ccccc1)(c1ccccc1)n1ccnc1 | inactive
7 | CCCCNc1cc(C(=O)O)cc(S(N)(=O)=O)c1Oc1ccccc1 | inactive
8 | CC[C@H]1CN2CCc3cc(OC)c(OC)cc3[C@@H]2C[C@@H]1C[C@H]1NCCc2cc(OC)c(OC)cc21 | inactive
9 | NC1=NCC2c3ccccc3Cc3ccccc3N12 (configuration not stated) | inactive
10 | CCOC(=O)C(C)(C)Oc1ccc(Cl)cc1 | inactive
11 | COC(=O)C1=C(C)NC(C)=C(C(=O)OC)C1c1ccccc1[N+](=O)[O-] | inactive
12 | CNC(=O)Oc1ccc2c(c1)[C@]1(C)CCN(C)[C@@H]1N2C | inactive
13 | NC(N)=NC(=O)c1nc(Cl)c(N)nc1N | inactive
14 | CC(C)NCC(O)COc1ccc(COCCOC(C)C)cc1 (configuration not stated) | inactive
15 | Oc1ccc(/C=C/c2cc(O)cc(O)c2)cc1 | inactive
16 | N[C@@H](Cc1c[nH]c2ccc(O)cc12)C(=O)O | inactive
17 | CCNC(=O)N1CCN(CCCC(c2ccc(F)cc2)c2ccc(F)cc2)CC1 | inactive
18 | C[C@]12C=CC(=O)C=C1CC[C@H]1[C@@H]3C[C@@H](O)[C@](O)(C(=O)CO)[C@@]3(C)C[C@H](O)[C@@]12F | inactive
19 | NS(=O)(=O)c1cc2c(cc1Cl)NCNS2(=O)=O | inactive
20 | COC(=O)C1=C(C)NC(C)=C(C(=O)OC(C)(C)CN(C)CCC(c2ccccc2)c2ccccc2)C1c1cccc([N+](=O)[O-])c1 (configuration not stated) | inactive
21 | C[C@]12CC[C@@H]3c4ccc(O)cc4CC[C@H]3[C@@H]1CCC2=O | inactive

Target: Ubiquitin carboxyl-terminal hydrolase 1 (Homo sapiens) (UniProt O94782)
Experiment: Inhibitors of USP1/UAF1: Pilot qHTS (AID 504865);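 also: rhodamine fluorescence freed from ubiquitin-rhodamine substrate followed over time; top concentration of the series differs between compounds; nearly all actives have a fitted effect of over 35% in size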
Conditions: purified USP1/UAF1, Ub-rhodamine cleavage fluorescence; series mostly up to 114 µM
Procedure, shortened: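 1nM USP1/UAF1 + cpd, 15 min RT; start w/ Ub-Rho 150nM final; kinetic FL 480/540 nm, 6 reads q60 s. Buffer 50mM HEPES pH 7.8, 0.5mM EDTA, 1mM TCEP, 0.01% Tween-20, 0.1 mg/ml BSA.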

Ubiquitin carboxyl-terminal hydrolase 1 (Homo sapiens), sequence (O94782 whole entry, looked up): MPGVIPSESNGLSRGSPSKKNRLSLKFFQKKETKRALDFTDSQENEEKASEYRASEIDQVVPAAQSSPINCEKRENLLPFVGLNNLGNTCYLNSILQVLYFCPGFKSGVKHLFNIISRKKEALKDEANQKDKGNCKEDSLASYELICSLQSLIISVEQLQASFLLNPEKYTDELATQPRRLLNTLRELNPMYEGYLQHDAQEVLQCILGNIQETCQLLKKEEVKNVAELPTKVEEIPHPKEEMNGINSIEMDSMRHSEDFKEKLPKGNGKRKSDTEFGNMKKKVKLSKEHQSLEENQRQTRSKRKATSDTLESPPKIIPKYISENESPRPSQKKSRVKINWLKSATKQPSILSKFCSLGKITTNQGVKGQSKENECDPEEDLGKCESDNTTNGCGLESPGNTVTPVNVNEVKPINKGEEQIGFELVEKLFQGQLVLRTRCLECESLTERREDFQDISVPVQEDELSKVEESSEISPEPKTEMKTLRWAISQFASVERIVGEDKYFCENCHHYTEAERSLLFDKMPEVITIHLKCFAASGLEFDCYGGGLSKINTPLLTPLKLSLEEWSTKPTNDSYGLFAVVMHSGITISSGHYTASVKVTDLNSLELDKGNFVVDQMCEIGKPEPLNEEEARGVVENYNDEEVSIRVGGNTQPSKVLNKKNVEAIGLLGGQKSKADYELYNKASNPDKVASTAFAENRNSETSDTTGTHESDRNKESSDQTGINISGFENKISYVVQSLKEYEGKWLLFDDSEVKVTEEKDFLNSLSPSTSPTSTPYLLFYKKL

Row | Compound | Potency
22 | CC(C)NCC(O)c1ccc(N)c(C#N)c1 (configuration not stated) | inactive
23 | CC(C)(C)OC(=O)c1ncn2c1[C@@H]1CCCN1C(=O)c1c(Br)cccc1-2 | inactive
24 | CCN1CCCC(OC(=O)C(c2ccccc2)c2ccccc2)C1 (configuration not stated) | inactive
25 | CCS(=O)(=O)C(C)(C)S(=O)(=O)CC | inactive
26 | CCN(Cc1ccc(Cl)nc1)/C(=C/[N+](=O)[O-])NC | inactive
27 | CN1C(=O)CN=C(c2ccccc2)c2cc([N+](=O)[O-])ccc21 | inactive
28 | CN1C[C@H](C(=O)N[C@]2(C)O[C@@]3(O)[C@@H]4CCCN4C(=O)[C@H](Cc4ccccc4)N3C2=O)C[C@@H]2c3cccc4[nH]cc(c34)C[C@H]21 | inactive
29 | CC(C)(O)C(Cl)(Cl)Cl | inactive
30 | CCCC(C)C1(CC)C(=O)N=C(S)NC1=O (configuration not stated) | inactive
31 | CC[C@H]1CN2CCc3cc(OC)c(OC)cc3[C@@H]2C[C@@H]1C[C@H]1NCCc2cc(OC)c(OC)cc21 | inactive
32 | COC(=O)C1=C(C)NC(C)=C(C(=O)OC)C1c1ccccc1[N+](=O)[O-] | inactive
33 | C[C@]12Cc3nonc3C[C@@H]1CC[C@@H]1[C@@H]2CC[C@@]2(C)[C@H]1CC[C@]2(C)O | inactive
34 | CN1C[C@@H](NS(=O)(=O)N(C)C)C[C@@H]2c3cccc4c3c(cn4C)C[C@H]21 | inactive
35 | CNC(=O)Oc1ccc2c(c1)[C@]1(C)CCN(C)[C@@H]1N2C | inactive
36 | C[C@H](N)[C@H](O)c1ccc(O)c(O)c1 | inactive
37 | Nc1ccc(N)cc1 | inactive
38 | Cc1ncc2n1-c1ccc(Cl)cc1C(c1ccccc1F)=NC2 | inactive
39 | CC(Cc1ccccc1)NCc1ccccc1Cl (configuration not stated) | inactive
40 | NC(=O)OCCCc1ccccc1 | inactive
41 | Cc1c(Cl)c(=O)oc2cc(OP(=O)(OCCCl)OCCCl)ccc12 | inactive

Target: Bile acid receptor (Homo sapiens) (UniProt Q96RI1)
Experiment: qHTS assay for small molecule agonists of farnesoid X receptor signaling (AID 588527; calls by dose curve)
Conditions: HEK293T FXR-UAS-bla, beta-lactamase ratio, 16 h; stronger effect = higher value
Procedure, shortened: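 FXR-UAS-bla HEK293T, 10% dialyzed FBS; cpds up to 92 uM titration, 16 h 37 C; CCF4 dye 2 h RT; fluorescence. Normalized to chenodeoxycholic acid 100 uM (100%) and DMSO (0%); Hill fit gives EC50, efficacy.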

Bile acid receptor (Homo sapiens), sequence (Q96RI1 whole entry, looked up): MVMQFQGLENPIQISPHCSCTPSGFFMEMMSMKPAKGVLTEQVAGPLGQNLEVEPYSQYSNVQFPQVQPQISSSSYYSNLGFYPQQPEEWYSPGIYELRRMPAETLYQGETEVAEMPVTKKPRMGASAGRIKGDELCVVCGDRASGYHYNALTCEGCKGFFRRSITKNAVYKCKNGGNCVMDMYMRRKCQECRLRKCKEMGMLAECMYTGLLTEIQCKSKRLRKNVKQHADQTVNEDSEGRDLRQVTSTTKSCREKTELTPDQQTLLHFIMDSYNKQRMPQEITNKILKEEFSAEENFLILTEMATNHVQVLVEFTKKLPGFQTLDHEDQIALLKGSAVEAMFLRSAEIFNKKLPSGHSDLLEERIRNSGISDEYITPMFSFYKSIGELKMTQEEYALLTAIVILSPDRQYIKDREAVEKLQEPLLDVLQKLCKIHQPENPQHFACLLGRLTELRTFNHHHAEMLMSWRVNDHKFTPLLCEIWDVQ

Row | Compound | activation
42 | CCCCC1C(=O)N(c2ccccc2)N(c2ccccc2)C1=O | -3.79% (inactive) and -9.64% (inactive)
43 | Cn1cnc2c1c(=O)[nH]c(=O)n2C | 0.0385% (inactive)
44 | CCOC(=O)C(C)(C)Oc1ccc(Cl)cc1 | 1.97% (inactive)
45 | CNC(=O)Oc1ccc2c(c1)[C@]1(C)CCN(C)[C@@H]1N2C | 1.98% (inactive)
46 | Oc1ccc(/C=C/c2cc(O)cc(O)c2)cc1 | -3.05% (inactive) and -1.39% (inactive)
47 | NS(=O)(=O)c1cc2c(cc1Cl)NCNS2(=O)=O | -0.539% (inactive) and 0.498% (inactive)
48 | C[C@]12CC[C@@H]3c4ccc(O)cc4CC[C@H]3[C@@H]1CCC2=O | 5.41% (inactive)

Target: Peroxisome proliferator-activated receptor delta (Homo sapiens) (UniProt Q03181)
Experiment: qHTS assay for small molecule agonists of peroxisome proliferator-activated receptor delta signaling (AID 588534; calls by dose curve)
Conditions: HEK293T PPARdelta-UAS-bla, beta-lactamase ratio, 18 h; series mostly up to 76.7 µM
Procedure, shortened: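 Cell-based beta-lactamase reporter assay run in agonist mode: cells seeded and incubated 5 hrs at 37 C, compounds added and incubated 18 hrs at 37 C. CCF4 dye fluorescence read after 2 hrs at RT; EC50 and efficacy from Hill fits.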

Peroxisome proliferator-activated receptor delta (Homo sapiens), sequence (Q03181 whole entry, looked up): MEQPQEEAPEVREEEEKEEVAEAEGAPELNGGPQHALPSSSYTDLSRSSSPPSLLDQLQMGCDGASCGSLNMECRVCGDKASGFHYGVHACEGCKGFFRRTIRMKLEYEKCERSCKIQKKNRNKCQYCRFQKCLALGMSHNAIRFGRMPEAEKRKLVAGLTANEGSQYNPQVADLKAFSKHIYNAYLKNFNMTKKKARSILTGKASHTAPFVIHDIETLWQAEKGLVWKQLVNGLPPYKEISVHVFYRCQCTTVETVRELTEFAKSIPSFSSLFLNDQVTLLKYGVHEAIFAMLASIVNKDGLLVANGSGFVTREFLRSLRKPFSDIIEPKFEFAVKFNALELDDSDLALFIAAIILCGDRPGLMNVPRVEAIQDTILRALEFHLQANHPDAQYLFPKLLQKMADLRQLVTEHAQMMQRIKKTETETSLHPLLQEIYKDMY

Row | Compound | outcome
49 | CC(=O)[C@@]1(O)CC[C@H]2[C@@H]3CCC4=CC(=O)CC[C@]4(C)[C@H]3CC[C@@]21C | inactive
50 | CNC(=O)Oc1ccc2c(c1)[C@]1(C)CCN(C)[C@@H]1N2C | inactive
51 | N[C@@H](Cc1c[nH]c2ccc(O)cc12)C(=O)O | inactive
52 | C[C@]12C=CC(=O)C=C1CC[C@H]1[C@@H]3C[C@@H](O)[C@](O)(C(=O)CO)[C@@]3(C)C[C@H](O)[C@@]12F | inactive
